Laboratory results: PubChem BioAssay (Tox21)
Values joined by “and” are separate entries in the source; they are usually repeats but may differ in a detail not shown here. Equal entries are not always repeated. Results filed as inconclusive are left out. Active and inactive are the calls of the source. Unless noted, calls come from the whole dose curve; as a rule, active = well fitted curve in the direction sought with a large enough effect in the repeat runs; inconclusive = weak or mixed curves; inactive = no such curve, though single readings can be large; an effect the other way counts as inactive or inconclusive.

Legend:
[1] = qHTS assay to identify small molecule antagonists of the glucocorticoid receptor (GR) signaling pathway - cell viability counter screen (AID 720693); note: nearly all actives have a fitted effect of over 55% in size
[2] = qHTS assay for identifying genotoxic compounds that show differential cytotoxicity against isogenic chicken DT40 cell lines with known DNA damage response pathways - wild type cell line (AID 743012); note: nearly all actives have a fitted effect of over 60% in size; note: potency is the fitted concentration of half-maximal effect
Summary of the method: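 Parental DNA repair-proficient DT40 cells, 300 per well, were pre-incubated ~0.5 h at 37 C/5% CO2, pin-dosed with compounds in DMSO, then incubated 40 h. Viability was read as CellTiter-Glo luminescence after 30 min at room temperature.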

[3] = qHTS assay for identifying genotoxic compounds that show differential cytotoxicity against isogenic chicken DT40 cell lines with known DNA damage response pathways - Rev3 mutant cell line (AID 743014); note: nearly all actives have a fitted effect of over 55% in size; note: potency is the fitted concentration of half-maximal effect
[4] = qHTS assay for identifying genotoxic compounds that show differential cytotoxicity against isogenic chicken DT40 cell lines with known DNA damage response pathways - Rad54/Ku70 mutant cell line (AID 743015); note: nearly all actives have a fitted effect of over 60% in size; note: potency is the fitted concentration of half-maximal effect
[5] = qHTS assay to identify small molecule antagonists of the androgen receptor (AR) signaling pathway - cell viability counter screen (AID 743033; note: nearly all actives have a fitted effect of over 45% in size; note: potency is the fitted concentration of half-maximal effect)
[6] = target: Androgen receptor (Homo sapiens) (UniProt P10275); assay: qHTS assay to identify small molecule agonists of the androgen receptor (AR) signaling pathway (AID 743036; active = well fitted activation curve with a large enough effect in the signal ratio in the repeat runs, with a control signal flat, not every such curve was filed as active; the % refers to the signal ratio)
Summary of the method: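 Screening used 2,000 AR-bla HEK293 cells per well, treated 16 h at 37C with test compounds in DMSO alongside positive and DMSO-only controls; beta-lactamase activity was then read by LiveBLAzer B/G FRET fluorescence after 2 h at room temperature.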

[7] = target: Androgen receptor (Homo sapiens) (UniProt P10275); assay: qHTS assay to identify small molecule agonists of the androgen receptor (AR) signaling pathway using the MDA cell line (AID 743040; note: nearly all actives have a fitted effect of over 20% in size; note: potency is the fitted concentration of half-maximal effect)
Summary of the method: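 After a 5 h incubation at 37C and 0% CO2, MDA-kb2 reporter cells were dosed with compounds in DMSO and kept 16 h under the same conditions. Luciferase activity was then read as luminescence with ONE-Glo.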

[8] = target: Androgen receptor (Homo sapiens) (UniProt P10275); assay: qHTS assay to identify small molecule antagonists of the androgen receptor (AR) signaling pathway (AID 743035; active = well fitted inhibition curve with a large enough effect in the signal ratio in the repeat runs, not every such curve was filed as active; the % refers to the signal ratio; note: potency is the fitted concentration of half-maximal effect)
Summary of the method: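 HEK293 cells stably carrying a UAS-driven beta-lactamase reporter (AR-UAS-bla GripTite) were plated for 4 h at 37C, then given compound and the agonist R1881 and incubated 16 h. Reporter activity was read by LiveBLAzer B/G FRET fluorescence after 2 h at room temperature.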

[9] = qHTS assay to identify small molecule antagonists of the androgen receptor (AR) signaling pathway using the MDA cell line - cell viability counter screen (AID 743041; note: nearly all actives have a fitted effect of over 45% in size)
Summary of the method: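 R1881-driven MDA-kb2 AR-luc cells, 3,000/well, were dosed with library compounds for 16 h; cell health came from CellTiter-Fluor fluorescence in the reporter wells.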

[10] = target: Androgen receptor (Homo sapiens) (UniProt P10275); assay: qHTS assay to identify small molecule antagonists of the androgen receptor (AR) signaling pathway using the MDA cell line (AID 743042; note: nearly all actives have a fitted effect of over 55% in size)
Summary of the method: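 Antagonist mode: compounds plus R1881 agonist added to MDA-kb2 AR-luc cells, incubated 16 h at 37C. Luciferase reporter luminescence quantified, with multiplexed CellTiter-Fluor readout for cell viability.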

Measured: Potency

Sequence of Androgen receptor (Homo sapiens) (P10275 whole entry, looked up): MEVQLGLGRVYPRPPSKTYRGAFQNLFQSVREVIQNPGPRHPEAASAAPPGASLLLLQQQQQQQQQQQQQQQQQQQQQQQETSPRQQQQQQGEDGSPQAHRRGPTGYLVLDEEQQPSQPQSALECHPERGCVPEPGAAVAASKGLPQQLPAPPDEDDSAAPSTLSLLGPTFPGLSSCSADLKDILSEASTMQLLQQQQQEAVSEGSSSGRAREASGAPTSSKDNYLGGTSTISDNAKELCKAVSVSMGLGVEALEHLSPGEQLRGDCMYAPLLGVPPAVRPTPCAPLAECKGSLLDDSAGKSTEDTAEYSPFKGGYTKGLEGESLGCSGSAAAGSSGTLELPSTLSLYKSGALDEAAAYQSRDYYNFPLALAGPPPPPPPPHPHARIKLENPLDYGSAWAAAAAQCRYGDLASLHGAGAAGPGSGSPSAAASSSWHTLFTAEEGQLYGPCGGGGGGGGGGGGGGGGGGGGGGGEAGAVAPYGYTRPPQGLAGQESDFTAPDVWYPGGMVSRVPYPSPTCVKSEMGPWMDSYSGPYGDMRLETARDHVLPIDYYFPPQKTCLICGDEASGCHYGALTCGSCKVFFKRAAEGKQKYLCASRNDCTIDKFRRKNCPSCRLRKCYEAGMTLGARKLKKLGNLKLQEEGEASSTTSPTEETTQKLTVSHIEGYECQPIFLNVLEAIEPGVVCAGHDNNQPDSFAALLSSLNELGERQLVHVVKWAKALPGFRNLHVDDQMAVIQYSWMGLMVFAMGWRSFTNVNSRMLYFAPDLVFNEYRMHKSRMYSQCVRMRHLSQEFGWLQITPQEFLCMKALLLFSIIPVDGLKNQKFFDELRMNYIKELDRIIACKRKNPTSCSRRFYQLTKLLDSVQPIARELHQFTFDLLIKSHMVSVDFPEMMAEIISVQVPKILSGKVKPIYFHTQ

O=NN1CCN(N=O)CC1
inactive: [1] | [2] | [3] | [4] | [5]

N#CC(CCc1ccc(Cl)cc1)(Cn1cncn1)c1ccccc1 (stereo not given)
inactive: [1] | [6] | [7]
active: [2] 13.7 µM | [3] 13.7 µM | [4] 13.7 µM | [5] 49 µM

CCCSC(=O)N(CCC)CCC
inactive: [1] | [2] | [3] | [4] | [5]

O=C1c2ccccc2C(=O)c2ccccc21
inactive: [1] | [2] | [3] | [4]

Cc1nc(N)nc(N)n1
not listed: [6] | [7]
inactive: all other assays above

CC(=O)C(Cl)Cl
inactive: [1] | [2] | [3] | [4] | [5]

O=[N+]([O-])c1cccc2c([N+](=O)[O-])cccc12
inactive: all assays above

CCCCOC(=O)c1ccccc1C(=O)O
not listed: [6]
inactive: all other assays above

COc1cc(OC)nc(NC(=O)NS(=O)(=O)c2ncccc2OCC(F)(F)F)n1
inactive: [1] | [2] | [3] | [4] | [5]

CNC(=O)Oc1ccc(N(C)C)c(C)c1
inactive: [1] | [5]
active: [2] 54.5 µM | [3] 34.4 µM | [4] 68.6 µM

N#CC(Cl)(Cl)Cl
inactive: all assays above

C[C@H]1CCC[C@H](O)CCCCCc2cc(O)cc(O)c2C(=O)O1
inactive: [1] | [5]
active: [2] 18.8 µM and 61.6 µM | [3] 26.6 µM and 27.5 µM | [4] 16.8 µM and 43.6 µM

CCOP(=S)(OCC)Oc1cc(-c2ccccc2)on1
active: [2] 68.6 µM | [3] 61.1 µM | [4] 68.6 µM
inactive: [1] | [5] | [9]

C#C[C@]1(O)C=C[C@H]2[C@@H]3CCC4=CC(=O)CC[C@@H]4[C@H]3CC[C@@]21CC
active: [2] 23.7 µM | [3] 26.6 µM | [4] 23.7 µM | [8] 0.19 µM | [7] 0.0133 µM
inactive: [1] | [5] | [9] | [10]

CNC(=O)Oc1ccccc1C1OCCO1
not listed: [6] | [8]
inactive: all other assays above

O=C(O)c1ccc2[nH]cc(CCCCN3CC=C(c4ccccc4)CC3)c2c1
inactive: all assays above

COc1cc(OC)nc(Oc2cccc(Oc3nc(OC)cc(OC)n3)c2C(=O)O)n1
inactive: all assays above

Nc1ccccc1Cl
inactive: all assays above

Cc1nnc2n1-c1sc(CCC(=O)N3CCOCC3)cc1C(c1ccccc1Cl)=NC2
inactive: [1] | [2] | [3] | [4] | [5]

c1cc2c(c(N3CCNCC3)c1)OCCO2
inactive: all assays above

O=C(Nc1ccccc1)c1ccccc1I
active: [2] 48.6 µM | [3] 27.3 µM | [4] 61.1 µM
not listed: [8]
inactive: all other assays above

CCN(CC)CCOC(=O)C(C)(c1ccccc1)c1ccccc1
active: [2] 8.41 µM | [3] 11.9 µM | [4] 23.7 µM
inactive: [1] | [5]

C[N+](=O)[O-]
inactive: [1] | [2] | [3] | [4]

CC1(C)C(=O)NC(=O)NC1=O
inactive: [1] | [2] | [3] | [4] | [5]

CCC(=O)c1ccccc1
not listed: [6]
inactive: all other assays above

CCCCc1ccc(O)cc1
inactive: [1] | [2] | [3] | [4] | [5]

CC1(C)COP(Oc2ccccc2)OC1
inactive: all assays above

CC(C)CC#N
inactive: all assays above

CC1=C(C(=O)Nc2ccccc2)S(=O)(=O)CCO1
inactive: [1] | [5]
active: [2] 15.3 µM | [3] 15.3 µM | [4] 17.2 µM

COC(C)(C)C
inactive: [1] | [2] | [3] | [4] | [5]

CCCCCCI
inactive: all assays above

O=[N+]([O-])c1ccc(CBr)cc1
inactive: [1] | [2] | [3] | [4]

CN1CCC(O)(c2ccc(F)cc2)C(C(=O)c2ccc(F)cc2)C1 (stereo not given)
inactive: [1] | [5]
active: [2] 9.44 µM | [3] 13.3 µM | [4] 13.3 µM

C[N+](C)=CCl
inactive: [1] | [2] | [3] | [4]

CSc1ccc(C(=O)C(C)(C)N2CCOCC2)cc1
inactive: [1] | [5]
active: [2] 48.6 µM | [3] 68.6 µM | [4] 48.6 µM

CC1CN1P(=O)(N1CC1C)N1CC1C (stereo not given)
inactive: [1] | [2] | [3] | [4] | [5] | [9]

CC(C)CP(=S)(S)CC(C)C
inactive: [1] | [9]
active: [2] 13.7 µM | [3] 13.7 µM | [4] 8.63 µM | [5] 17.4 µM

CC(C)COP(=O)(OCC(C)C)OCC(C)C
inactive: [1] | [2] | [3] | [4] | [5] | [9]

CCCCN(CCCCO)N=O
inactive: [1] | [2] | [3] | [4] | [5] | [9]

CN(N=O)C(N)=O
inactive: [1] | [2] | [3] | [4] | [5] | [9]

NC(=O)c1cc([N+](=O)[O-])cc([N+](=O)[O-])c1
inactive: [1] | [2] | [3] | [4] | [5] | [9]

Nc1cc2c3c(c1)C(c1ccccc1)=N[C@@H](NC(=O)c1cccnc1)C(=O)N3CC2
inactive: [1] | [2] | [3] | [4] | [5] | [9]

N#Cc1c(Cl)cccc1Cl
inactive: [1] | [2] | [3] | [4] | [5] | [9]

CCS(=O)(=O)CCSP(=O)(OC)OC
inactive: [1] | [5] | [9]
active: [2] 61.1 µM | [3] 38.6 µM | [4] 48.6 µM

CCC1(c2ccccc2)C(=O)NC(=O)NC1=O
inactive: [1] | [2] | [3] | [4] | [5] | [9]

Nc1cc(Cl)ccc1O
inactive: [1] | [5] | [9]
active: [2] 14.9 µM | [3] 14.9 µM | [4] 9.37 µM

CC(=O)CC(c1ccc(Cl)cc1)c1c(O)c2ccccc2oc1=O (stereo not given)
inactive: [1] | [2] | [3] | [4] | [5] | [9]

NC(=S)C(N)=S
inactive: [1] | [2] | [3] | [4] | [5] | [9]

ClC(Cl)C(Cl)Cl
inactive: [1] | [2] | [3] | [4] | [5] | [9]

CC(C)NCC(O)c1ccc(N)c(C#N)c1 (stereo not given)
inactive: [1] | [2] | [3] | [4] | [5] | [9]

COc1cc(OC)nc(Sc2cccc(Cl)c2C(=O)O)n1
inactive: [1] | [2] | [3] | [4] | [5] | [9]

CCN(CC)C(=O)[C@@H]1C=C2c3cccc4[nH]cc(c34)C[C@H]2N(C)C1
inactive: [1] | [5] | [9]
active: [2] 8.98 µM and 10.6 µM | [3] 101 µM and 23.7 µM | [4] 31.9 µM and 11.9 µM

O=C(Cc1ccccc1)OCc1ccccc1
inactive: [1] | [2] | [3] | [4] | [5] | [9]

N#CCBr
inactive: [1] | [2] | [3] | [4] | [5] | [9]
